The text below walks through data of PubChem BioAssay (NCI).

Test systems include NCI-H23 lung; NCI-H226 lung; NCI-H322M lung; HOP-62 NSCLC; NCI-H460 lung; HOP-92 NSCLC; NCI-H522 lung; A549/ATCC NSCLC; 786-0 renal; COLO 205 colon; DU-145 prostate; K-562 leukemia; MDA-MB-231 breast; RXF 393 renal; SF-268 CNS; SF-295 CNS; SF-539 CNS; M14 melanoma; MALME-3M melanoma.
Assay in all cases: NCI-60 one-dose screen, 48 h (100 = growth as untreated, 0 = no growth, -100 = all killed)
Holding throughout (conditions): 10 µM unless noted

Compounds without any hit were thinned out: in the full panel of roughly 83,000, 20% have a hit.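 96-well plates, one dose, 48 hours. Percent growth reported; active if below 10.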 Values without a mark were called inactive. Calls of active or inactive are those of the source.

As to `Fc1ccc(NCc2cn(-c3ccccc3)nc2-c2ccc(OCc3ccccc3)cc2)cc1Cl`, the growth in the experiment on NCI-H23 lung was 82%; with NCI-H226 lung it was 102%; with NCI-H322M lung, 105%; in the experiment with HOP-62 NSCLC it was 76.6%; with NCI-H460 lung, 110%; in the experiment on HOP-92 NSCLC it was 91.2%. Further, the growth with NCI-H522 lung is 58.5%; in the experiment on A549/ATCC NSCLC it was 83.3%; in the experiment on 786-0 renal, 88.7%; in the experiment with COLO 205 colon it was 100%; in the experiment on DU-145 prostate, 107%; in the experiment on K-562 leukemia, 89.8%. The growth is 72.7% in the experiment with MDA-MB-231 breast; 112% with RXF 393 renal; 92.2% in the experiment on SF-268 CNS; 87% with SF-295 CNS; 93.3% with SF-539 CNS; 88.1% with M14 melanoma.

Take `NN1C(=O)CSC1=S`: the growth in the experiment with NCI-H23 lung was 97.5%; in the experiment with NCI-H226 lung it was 100%; with NCI-H322M lung it was 98.9%; in the experiment with HOP-62 NSCLC, 81.7%; with NCI-H460 lung it was 105%; in the experiment on HOP-92 NSCLC, 102%. The growth with NCI-H522 lung was 73.3%; with A549/ATCC NSCLC, 65.5%; in the experiment with 786-0 renal, 99.2%; in the experiment on COLO 205 colon, 107%; in the experiment with DU-145 prostate, 108%; in the experiment on K-562 leukemia it was 101%. The growth in the experiment on MALME-3M melanoma is 109%; in the experiment with MDA-MB-231 breast, 105%; with SF-268 CNS, 95.9%; in the experiment on SF-295 CNS, 105%; in the experiment on SF-539 CNS it was 105%; with M14 melanoma, 97.6%.

Consider `CCc1nc2cc(F)c(/C=C/C(=O)NO)cc2c(=O)n1CCc1ccccc1`, for which the growth with NCI-H23 lung is 25.9%; in the experiment on NCI-H226 lung it was 32.7%; in the experiment with NCI-H322M lung, 23.1%; in the experiment with HOP-62 NSCLC it was 5.35% (active); in the experiment on NCI-H460 lung, 7.49% (active); in the experiment on HOP-92 NSCLC, 15.5%. The growth with NCI-H522 lung was -7.46% (active); in the experiment on A549/ATCC NSCLC, 14.9%; with 786-0 renal, -5.29% (active); with COLO 205 colon, -23.3% (active); in the experiment with DU-145 prostate, 7.93% (active); in the experiment with K-562 leukemia, 7.24% (active). In addition, the growth is 15.4% with MDA-MB-231 breast; -13.5% (active) with RXF 393 renal; 16% in the experiment on SF-268 CNS; 11% with SF-295 CNS; 4.01% (active) with SF-539 CNS; 15.7% in the experiment with M14 melanoma.

`O=C(Nc1ccc(N=Nc2ccccc2)cc1)c1cccc2ccccc12`: the growth with NCI-H23 lung was 81.2%; in the experiment with NCI-H226 lung it was 78.2%; in the experiment on NCI-H322M lung it was 77.9%; in the experiment with HOP-62 NSCLC it was 60.5%; with NCI-H460 lung it was 61.1%; in the experiment on HOP-92 NSCLC it was 82.5%. Besides, the growth was 34.9% in the experiment with NCI-H522 lung; 46.1% in the experiment with A549/ATCC NSCLC; 79.4% in the experiment with 786-0 renal; 77.1% in the experiment on COLO 205 colon; 85.3% with DU-145 prostate; 21.3% in the experiment with K-562 leukemia. Besides, the growth in the experiment on MALME-3M melanoma is 71.6%; in the experiment on MDA-MB-231 breast, 65.9%; in the experiment on SF-268 CNS it was 77.5%; in the experiment with SF-295 CNS, 57.1%; with SF-539 CNS, 69%; in the experiment with M14 melanoma it was 37.6%.

Take `CCc1nc2cc(/C=C/C(=O)NO)c(F)cc2c(=O)n1CCc1ccccc1`: the growth in the experiment with NCI-H23 lung is -5.22% (active); with NCI-H226 lung it was 3.63% (active); in the experiment with NCI-H322M lung, 20.5%; in the experiment with HOP-62 NSCLC, -4.23% (active); with NCI-H460 lung, 3.81% (active); in the experiment with HOP-92 NSCLC it was 7.39% (active). For the same compound, the growth with NCI-H522 lung was 10.6%; with A549/ATCC NSCLC it was -2.46% (active); with 786-0 renal it was 0.452% (active); in the experiment with COLO 205 colon it was -33.1% (active); in the experiment on DU-145 prostate, 4.01% (active); in the experiment on K-562 leukemia, 6.83% (active). The growth in the experiment with MDA-MB-231 breast is 15.5%; in the experiment on RXF 393 renal it was -21.3% (active); with SF-268 CNS, 8.51% (active); with SF-295 CNS, 13.5%; in the experiment on SF-539 CNS it was 1.7% (active); in the experiment on M14 melanoma it was 3.41% (active).

In the case of `O=C(Nc1ccc(C(=O)Nc2ccc(C3=NCCCN3)cc2)cc1)Nc1ccc(C2=NCCCN2)cc1`, the growth was 63% in the experiment with NCI-H23 lung; 67.9% in the experiment on NCI-H226 lung; 84.8% with NCI-H322M lung; 87.1% in the experiment on HOP-62 NSCLC; 75% with NCI-H460 lung; 80.5% in the experiment with HOP-92 NSCLC. For the same compound, the growth with NCI-H522 lung was 71.6%; with A549/ATCC NSCLC, 75.9%; in the experiment with 786-0 renal, 96.7%; in the experiment with COLO 205 colon, 105%; in the experiment with DU-145 prostate, 96.1%; in the experiment on MALME-3M melanoma, 69.5%. The growth with MDA-MB-231 breast was 92.4%; in the experiment on SF-268 CNS it was 110%; in the experiment with SF-295 CNS it was 85.3%; in the experiment on SF-539 CNS, 87.2%; in the experiment on M14 melanoma it was 87%.

In the case of `COc1ccc(C2CC(=O)c3c(O)c(OC)c(OC)c(OC)c3O2)c(O)c1` (stereo not given), the growth was 27.5% in the experiment on NCI-H23 lung; 66.8% with NCI-H226 lung; 51.4% in the experiment on NCI-H322M lung; 64.9% in the experiment on HOP-62 NSCLC; 9.27% (active) in the experiment with NCI-H460 lung; 77.9% in the experiment on HOP-92 NSCLC. The growth in the experiment with NCI-H522 lung was 12%; in the experiment on A549/ATCC NSCLC, 28.1%; in the experiment with 786-0 renal, 47.2%; with COLO 205 colon, 57.3%; in the experiment on DU-145 prostate, 22.2%; with K-562 leukemia, 13.9%. Besides, the growth in the experiment with MALME-3M melanoma is 64.7%; with MDA-MB-231 breast, 24.9%; in the experiment on SF-268 CNS, 44.4%; with SF-295 CNS, 7.86% (active); in the experiment on SF-539 CNS, -7.78% (active); with M14 melanoma, 12.6%.
